# D1 agonist – activates the human D1 dopamine receptor | P21728 | HEK293 T-REx D1 cells, calcium flux, agonist mode | activation, % at 2 µM | hit rate 1% among 360,000; further: 0% is about no effect
# Target sequence (P21728 whole entry, looked up): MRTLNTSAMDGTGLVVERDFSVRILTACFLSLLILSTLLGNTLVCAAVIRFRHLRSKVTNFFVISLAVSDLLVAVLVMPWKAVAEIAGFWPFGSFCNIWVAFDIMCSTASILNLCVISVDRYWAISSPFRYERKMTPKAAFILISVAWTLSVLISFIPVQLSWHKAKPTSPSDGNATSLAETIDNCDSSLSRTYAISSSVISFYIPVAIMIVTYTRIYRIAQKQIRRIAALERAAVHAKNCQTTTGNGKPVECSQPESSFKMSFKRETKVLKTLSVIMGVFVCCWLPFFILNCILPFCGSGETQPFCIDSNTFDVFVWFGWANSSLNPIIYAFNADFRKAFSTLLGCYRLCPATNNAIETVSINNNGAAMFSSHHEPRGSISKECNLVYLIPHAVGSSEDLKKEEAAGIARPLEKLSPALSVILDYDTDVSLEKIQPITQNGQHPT
#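 Agonism was scored from calcium flux recorded over 180 s (1 read/s) after pintool compound addition, following a 10-cycle baseline. Cells were inducible force-coupled HEK293 TREx D1, plated overnight at 30 C and loaded with no-wash calcium dye.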
# TRHR PAM – allosteric enhancers of human TRH receptor; TRHR cells, fluo-8 calcium fluorescence, EC20 TRH enhancement; enhancement, % at 2 µM; hit rate 0.66% among 360,000; in the data active means enhancement above about 30%; further: 0% is about no effect
#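 TRHR-expressing cells loaded with fluo-8 calcium dye were read kinetically (ex 480/em 530) during compound addition, then stimulated with an EC20 of TRH (10 nM final). Enhancement of the Gq-mediated intracellular calcium response was scored.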
# D1 potentiator – potentiators of human D1 dopamine receptor | hit rate 0.036% among 360,000 | potentiation, % at 10 µM | HEK293 TREx D1 cells, calcium flux, dopamine EC20 potentiation; in the data active means potentiation above about 30%; further: 0% is about no effect
# TRHR agonist – activates the human TRH receptor; P34981; TRHR cells, calcium flux fluo-8, FDSS agonist mode; activation, % at 2 µM; hit rate 0.18% among 360,000; further: 0% is about no effect
#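 Agonist-mode FDSS calcium read (Ex 480/Em 530, 1 s cycles) in 1536-well TRHR cells with fluo-8 dye, after 10-cycle baseline and 23 nL compound addition; TRH at EC20 (10 nM final) added afterwards for the enhancer phase.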
# D1 antag – blocks dopamine activation of the human D1 receptor; HEK293 TREx D1 cells, calcium flux, dopamine EC80; hits give low values; activity change, negative = inhibition, % at 10 µM; hit rate 3.2% among 360,000; in the data active means activity change below about -30%; further: on the % scale 0 is the no-effect control and ±100 the full control effect
#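 Tetracycline-induced HEK293 Trex D1 cells, force-coupled to calcium, dye-loaded; compounds added and read 180 s, then EC80 dopamine added and calcium flux tracked kinetically another 180 s.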
# GRP78 ERSR act – ER stress response induction in glioma; U87-MG GRP78 promoter luciferase reporter, 16 h; Potency, µM, inactives show at the top dose activation, usual class: activators; hit rate 0.02% among 420,000; AID 602332; active means well fitted activation curve with a large enough effect; further: potency means the concentration at half of the fitted maximal effect; series mostly up to about 76 µM; % of control where 0% means no effect; nearly all actives have a fitted effect of over 35% in size
#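 Stably transfected U87-MG glioma cells carrying a GRP78-based luciferase sensor; 16 h compound incubation. Luminescence end-point read 10 min after Bright-Glo addition at room temperature.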
# * marks the source's active call; other numbers are inactive results; ? = inconclusive; . = not tested or not shown; ! = not active in a repeat. Most compounds without a hit are left out; they make up all but 4% or so of the library. Unless noted, no stated cut-off is given here; in the data, active means activation above about 30%; inactive means the rest.
SMILES,D1 agonist,TRHR PAM,D1 potentiator,TRHR agonist,D1 antag,GRP78 ERSR act
CC(C)c1ccc(NC(=O)C2CCCN(S(=O)(=O)c3ccc4[nH]c(=O)ccc4c3)C2)cc1 (configuration not stated),8,2,-2,0,12,.
Cc1ccc(C2C(C(=O)c3ccco3)=C(O)C(=O)N2c2nnc(C)s2)cc1 (configuration not stated),18,13,14,17,-5,-1%
O=C(Nc1nc2c(F)cc(F)cc2s1)C1CCN(C(=O)c2ccc(F)cc2)CC1,6,-5,-5,0,0,-2%
COc1ccc(-c2nc(-c3ccccc3OC)no2)cc1OC,7,-8,0,0,-36*,8%
CCOC(=O)c1c(C)[nH]c(C)c1S(=O)(=O)N1CCCC(C(=O)NCc2ccc(Cl)cc2)C1 (configuration not stated),4,16,2,0,-31*,-3%
Cc1cc(NC(=O)CSc2ccc(Cl)cc2)no1,3,-3,-4,-5,3,0%
Cc1cccc(N2CCN(C(=O)/C=C/c3cccs3)CC2C)c1 (configuration not stated),0,-6,-3,0,7,-1%
CCCc1cc(=O)oc2cc(C)cc(OCC(=O)N3CCC(C(=O)O)CC3)c12,1,2,-3,0,-64*,-2%
Cc1nonc1C(=O)N/N=C/c1cccc(O)c1,2,-1,-6,0,-43*,4%
CN(C)S(=O)(=O)N1CCN(CC(O)COc2ccc3cc(Br)ccc3c2)CC1 (configuration not stated),14,-14,-7,1,-49*,-3%
O=c1[nH]c(=S)[nH]c2n[nH]nc12,.,.,.,.,.,-3%
COc1ccc(Nc2cc(C(=O)NCc3ccccc3OC)c3ccccc3n2)cc1,2,-7,-5,-1,-14,-5%
O=C(CSc1ccccc1)Nc1ccc2c(c1)C(=O)NC2=O,2,-4,-5,0,-28,-3%
CCc1ccc2c(c1)NC(c1ccc(C)cc1)=NC(c1cccs1)=N2,0,1,2,-1,-1,4%
CCOC(=O)c1oc2ccc(CNC(C)(C)C)c(Cl)c2c1C,1,-1,-14,1,-52*,3%
NS(=O)(=O)c1ccc(CCNC(=O)COC(=O)CCc2ccccc2)cc1,2,2,-5,0,-16,-4%
CC(=O)c1cccc(Nc2c3c(nc4ccccc24)CCC3)c1,1,6,-4,-1,-3,-5%
CN(C)c1ccc(/C=C/C(=O)c2cccc(Br)c2)cc1,772*,-10,-11,148*,-75*,2%
CCCNC(=O)CSc1ccc(S(=O)(=O)N2CCCC2)cn1,0,6,2,0,-34*,-3%
CCc1cccc(OCCCn2ccnc2)c1,6,0,-2,0,-32*,-4%
Cc1ccc(-n2nc3c(N4CCCC(C(=O)NCc5ccccc5C)C4)nnc(C)c3c2C)cc1 (configuration not stated),44*,2,53*,0,17,-3%
O=C(Nc1ccc(C(F)(F)F)cc1)N1CCC(N2CCCCC2)CC1,14,1,-2,1,8,.
Cc1nc(N)nc(N)c1Oc1ccc(Cl)cc1,.,.,.,.,.,-2%
CC(=O)c1c(C)n([O-])c2cc(C)ccc2[n+]1=O,3,4,-8,1,2,-5%
CCOC(=O)N1CCN(S(=O)(=O)N2CCCC(C(=O)NCCc3ccccc3)C2)CC1 (configuration not stated),-1,-6,-4,0,-5,-2%
SMILES,D1 agonist,TRHR PAM,D1 potentiator,TRHR agonist,D1 antag,GRP78 ERSR act
O=C(NCc1ccco1)c1ccc([N+](=O)[O-])o1,5,69*,6,0,-1,?
CCC1=NN2C(=N)/C(=C/c3c(C)nn(-c4ccccc4)c3Cl)C(=O)N=C2S1,0,-3,-4,-1,-5,-1%
Cc1ccc(-n2c(CCC(=O)O)ccc2-c2cccs2)cc1,4,6,-3,0,9,-2%
CN(C(=O)c1cccc(N2C(=O)C3CC=CCC3C2=O)c1)C1CCCCC1 (configuration not stated),9,-2,-3,1,-30*,1%
COc1cc(S(=O)(=O)NCc2ccc(F)cc2)ccc1-n1cnnn1,6,-5,-5,0,-19,-2%
COc1cccc(CNCc2ccc(OC)c3ccccc23)c1OC,50*,2,-9,-1,-41*,-8%
O=C1C(Cl)=C(N2CCOCC2)C(=O)N1c1cccc(C(F)(F)F)c1,4,1,-6,0,-34*,-1%
C/C(=N\NC(=O)c1ccn(C)n1)c1cccc(NC(=O)c2ccncc2)c1,0,-3,1,0,-47*,2%
CC(C)CN1CCC(=O)N([C@H](CSc2ccc(Br)cc2)c2ccccc2)CC1,2,10,-1,0,-44*,-2%
Oc1ccc(-c2nc3ccccc3s2)c(O)c1,1,2,-2,0,-37*,8%
O=C1CC(c2ccc(Cl)c([N+](=O)[O-])c2)c2ccc3ccccc3c2N1 (configuration not stated),6,37*,1,-3,6,-4%
CC(=O)c1cc(C(=O)N2CCCC(C(=O)c3ccc(Cl)cc3)C2)cs1 (configuration not stated),5,-3,2,0,-33*,-3%
O=C(NNC(=O)c1cccs1)c1ccc(F)cc1,4,36*,-2,0,-13,1%
Cc1ccc(S(=O)(=O)Nc2ccccc2NS(=O)(=O)c2ccc(C)cc2)cc1,.,.,.,.,.,-3%
Cc1ccc(S(=O)(=O)N2CCOCC2)cc1NC(=O)COC(=O)c1cc(=O)[nH]c2ccccc12,25,-16,-4,0,-41*,-4%
Cc1ccccc1-c1nc(CS(=O)(=O)CC(=O)NCCc2ccccc2)c(C)o1,31*!,-1,-4,-1,-31*!,-5%
CCc1ccc2nc(N(CCCN(C)C)C(=O)c3ccc(S(=O)(=O)N4CCCC4)cc3)sc2c1,15,-5,-7,1,6,-8%
CCN(CC)S(=O)(=O)c1ccc(S(=O)(=O)N2CCCC2)cc1,3,38*,7,0,-2,-2%
COc1ccc(NC(=O)CSc2nccn2Cc2ccccc2)c(OC)c1,9,1,-7,0,-36*,-1%
Cc1ccc(N/N=C(\C#N)C(N)=S)c(C)c1,37*,-3,-12,3,-35*,3%
CC(C)Oc1ccccc1OCCCCn1cnc2ccccc2c1=O,1,-5,10,0,-8,-3%
CN(c1ccc(C(=O)Nc2cccnc2)cc1)S(=O)(=O)c1ccc(Cl)cc1,15,-1,-2,-1,-41*,-5%
Cc1cccc(N(C(=O)c2snc(C(N)=O)c2N)C(C(=O)NCc2ccccc2)c2ccncc2)c1 (configuration not stated),1,1,-14,-2,-1,-7%
CCc1ccc(NC(=O)c2nc(S(=O)(=O)Cc3ccccc3)ncc2Cl)cc1,4,15,-13,0,-64*,.
CCC(CC)c1nnc(NC(=O)c2cccc(S(=O)(=O)N3CCOCC3)c2)s1,.,.,.,.,.,-3%

# Compound activity as filed in PubChem.
